Out of some 190,000 compounds screened, about 490 (0.26%) were called active. This excerpt belongs to a sample that is enriched for actives. Values without a mark were called inactive. No stated cut-off is given here; in the data, active means fluorescence above about 89; inactive means the rest.
Assay: green autofluorescence of compounds with GSH beads – biophysical, 488/530 nm, flow cytometry, artefact control, profiling panel (AID 1776);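 further: glutathione beads carrying GST-tagged Bcl family fusion proteins plus one bare bead set; values are compound well signal with DMSO vehicle wells as background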
Settings: compound fluorescence 488/530 nm, at 10 µM, hits give high values

First: COc1cc(-c2cc(C(=O)OCC(=O)Nc3ccc4c(c3)OCO4)c3ccccc3n2)cc(OC)c1OC
Second: COc1cc(OC)cc(-c2nc3ccccc3c(=O)n2NC(=O)c2cccnc2Cl)c1
The fluorescence (KMESF) of the first is lower: 4 for the first, 10 for the second.

Going from `Cc1cc(C)cc(C(=O)NC2C(=O)N3C(C(=O)O)=C(CSc4nnc(C)s4)CSC23)c1` (stereo unspecified) to `COCCSc1nnc(NC(=O)c2cc(OC)c(OC)cc2[N+](=O)[O-])s1`, the fluorescence (KMESF) rises from 12 to 21.

Compared with `CCOC(=O)CNc1nc(Cl)nc(Nc2ccccc2)n1`, `Cc1ccccc1Nc1nc(N)nc(CSc2ccccc2)n1` is higher in fluorescence (KMESF): 10 for the first, 11 for the second.

Compared with `Cc1cccc(OCC(O)CN2CCN(CCN3C(=O)c4cccc5cccc(c45)C3=O)CC2)c1C` (stereo unspecified), `Cc1ccccc1OCC(O)CN1CCN(c2ccccn2)CC1` (stereo unspecified) is lower in fluorescence (KMESF): 13 for the first, 9 for the second.

First: Cc1cccc(C(=O)OCC(=O)Nc2sc3c(c2C#N)CCC3)c1
Second: COc1cccc(OC)c1C(=O)OCC(=O)/C(C#N)=C(\C)N
The fluorescence (KMESF) of the first is lower: 5 for the first, 11 for the second.

First: CC(C)CC(=O)NC(=S)Nc1ccc(F)cc1F
Second: CNc1ccc(NC(C)=O)cc1[N+](=O)[O-]
The fluorescence (KMESF) of the first is lower: 10 for the first, 13 for the second.

Going from `Cc1ccc(C2NC(C(=O)O)CS2)cc1` (stereo unspecified) to `Cc1ccc(-c2cn3cc([N+](=O)[O-])ccc3n2)cc1`, the fluorescence (KMESF) rises from 11 to 13.

Compared with `O=C(Nc1ccccc1F)c1ccccc1-c1ccccc1`, `O=c1[nH]c(-c2ccccc2)c(-c2ccccc2)[nH]1` is higher in fluorescence (KMESF): 15 for the first, 20 for the second.

First: Cc1cc(C)nc(Nc2cc([N+](=O)[O-])ccc2C)n1
Second: Cc1cc(C)nc(NNC2=CC(=O)CC(C)(C)C2)n1
The fluorescence (KMESF) of the first is lower: 10 for the first, 16 for the second.

Compared with `CCOC(=O)C1(Cc2cccc(OC)c2)CCN(Cc2csc(C(C)=O)c2)CC1`, `CCOC(=O)C(NC(C)=O)C(=O)Nc1ccc(OC)cc1` (stereo unspecified) is higher in fluorescence (KMESF): 17 for the first, 24 for the second.

Going from `COCC(C)NC(=O)CSc1nc2nn(-c3ccccc3)c(=O)c-2c2n1CCCCC2` (stereo unspecified) to `CCOC(=O)c1sc(NC(=O)CSc2nc3c(c(=O)n2-c2ccccc2)SCC3)c(C(=O)OCC)c1C`, the fluorescence (KMESF) falls from 25 to 16.

Going from `C/C(=N\NC(=O)NC1CCCCC1)c1ccc(OC(F)F)cc1OC(F)F` to `CC1CCCCC1NC(=O)CN1CCC(O)(c2ccc3c(c2)OCO3)CC1` (stereo unspecified), the fluorescence (KMESF) rises from 14 to 15.

Compared with `COc1cccc(/C=C(/CC(=O)Nc2ccc(N3CCOCC3)cc2)c2nc3ccccc3s2)c1`, `O=C(COc1ccc([N+](=O)[O-])cc1)Nc1ccc(N2CCCC2)cc1` is lower in fluorescence (KMESF): 13 for the first, 9 for the second.

First: CCS(=O)(=O)c1ccc(C(=O)NC)c(Cl)c1Cl
Second: CC(=O)Cc1nsc(NC(=O)c2ccc(Cl)cc2Cl)n1
The fluorescence (KMESF) of the first is higher: 12 for the first, 10 for the second.

First: Cc1nn(C)c(C)c1S(=O)(=O)N1CCC(CO)(Cc2ccc(Cl)cc2)CC1
Second: Cc1ccc(Cl)cc1NC(=O)C1CCN(S(C)(=O)=O)CC1
The fluorescence (KMESF) of the first is higher: 23 for the first, 13 for the second.

Compared with `NS(=O)(=O)c1ccc(NC(=S)NC(=O)c2cccc(Br)c2)cc1`, `Cc1cc(NS(=O)(=O)c2ccc(NC(=S)NC(=O)c3ccc(F)cc3Cl)cc2)no1` is lower in fluorescence (KMESF): 19 for the first, 12 for the second.

Going from `COc1cc(NC(=O)c2cc([N+](=O)[O-])ccc2Br)ccc1NC(=O)c1ccco1` to `Cc1cc([N+](=O)[O-])ccc1NC(=O)c1ccc(NC(=O)C(C)C)cc1`, the fluorescence (KMESF) rises from 8 to 17.

Compared with `O=C(NCc1cccnc1)c1nc(-c2cccs2)no1`, `COc1cccc(OC)c1C(=O)NC(=S)NCc1ccco1` is lower in fluorescence (KMESF): 15 for the first, 10 for the second.

Compared with `Cc1ccc(C(=O)NN(CCC#N)C2=NS(=O)(=O)c3ccccc32)cc1`, `Cc1ccc(C(=O)NC(C)c2ccccc2)cc1Br` (stereo unspecified) is lower in fluorescence (KMESF): 20 for the first, 15 for the second.

First: CCNC(=O)c1ccc(OCC(=O)Nc2ccc(F)cc2)c(OC)c1
Second: O=C(/C=C/c1ccc(F)cc1)NC(=S)NNC(=O)c1cccnc1
The fluorescence (KMESF) of the first is higher: 14 for the first, 7 for the second.

First: CCC(C)c1ccc(NC(=S)NCc2ccccn2)cc1 (stereo unspecified)
Second: C/C(=N/NC(=S)Nc1ccccc1)c1ccc2c(c1)OCO2
The fluorescence (KMESF) of the first is higher: 13 for the first, 5 for the second.

Compared with `CC(C)(C)NC(=O)CN1CCC(NC(=O)C23CC4CC(CC(C4)C2)C3)CC1`, `O=C(N/N=C/c1ccccn1)C12CC3CC(CC(C3)C1)C2` is lower in fluorescence (KMESF): 20 for the first, 10 for the second.

`Cc1ccc(CN(Cc2cccnc2)C(=S)Nc2cc(Cl)ccc2C)cc1` and `Cc1ccc(NS(=O)(=O)c2ccc(C)c(NC(=O)COc3ccc4ccccc4c3)c2)c(C)c1` are the same in fluorescence (KMESF): 15 for the first, 15 for the second.

First: CCOC(=O)C1CCN(c2ccc(C(=O)O)cc2[N+](=O)[O-])CC1
Second: CCOc1ccc(Br)cc1S(=O)(=O)N1CCC(C(=O)O)CC1
The fluorescence (KMESF) of the first is higher: 14 for the first, 10 for the second.

Going from `Cc1cc(SCC(=O)NCCN2C(=O)CSC2=O)nc2ccccc12` to `C#CCCCc1nc2ccccc2c(=O)n1N`, the fluorescence (KMESF) falls from 15 to 11.

Going from `Cc1ccc(CC2S/C(=C(/C#N)C(=O)N3CCOCC3)N(c3ccccc3)C2=O)cc1` (stereo unspecified) to `O=C(/C=C/c1cn(-c2ccccc2)nc1-c1ccc2c(c1)OCCO2)NCCCN1CCOCC1`, the fluorescence (KMESF) falls from 25 to 15.

Going from `CCN(CC)C(=O)CN(c1cccc([N+](=O)[O-])c1)S(=O)(=O)c1ccccc1` to `CCN(c1ccccc1)S(=O)(=O)c1ccc(N)cc1`, the fluorescence (KMESF) falls from 52 to 14.

Going from `CNC(=O)CSc1nnnn1-c1ccc(C)cc1C` to `CCOC(=O)CNC(=O)CSc1nnnn1-c1cc(C)ccc1C`, the fluorescence (KMESF) rises from 23 to 33.

Compared with `CN(C)CC(C)(C)CNC(=O)c1cc(Br)cc(Br)c1O`, `Cc1scc(C(=O)NNC(=S)NCC(C)C)c1C` is lower in fluorescence (KMESF): 12 for the first, 5 for the second.

Going from `C=CCNC(=S)NNC(=O)COc1c(Cl)cc(Cl)cc1Cl` to `CCCOCC(O)CC(CC)C(=O)NNC(=S)Nc1ccccc1` (stereo unspecified), the fluorescence (KMESF) rises from 12 to 13.

First: COc1ccc(C(=O)NNc2cc(C)nc(NNC(=O)c3ccc(OC)cc3)n2)cc1
Second: COc1ccc(S(=O)(=O)N2CN(CCc3ccc(OC)c(OC)c3)c3nc4ccccc4nc32)cc1
The fluorescence (KMESF) of the first is lower: 11 for the first, 15 for the second.

Compared with `CC1=C(C)CC(C(=O)NNC(=O)c2csc3c2CCC(C(C)(C)C)C3)C(C(=O)O)C1` (stereo unspecified), `Cc1cc([N+](=O)[O-])ccc1NC(=O)C1CCCO1` (stereo unspecified) is lower in fluorescence (KMESF): 10 for the first, 8 for the second.

First: Cc1ccccc1CC1(CO)CCCN(Cc2ccc3c(c2)OCCO3)C1 (stereo unspecified)
Second: O=C(/C=C\c1ccc2c(c1)OCO2)NC1(C(=O)Nc2ccc3c(c2)OCCO3)CCCCC1
The fluorescence (KMESF) of the first is higher: 18 for the first, 7 for the second.

`S=c1[nH]ccn1-c1ccc(Cl)cc1` and `O=C1/C(=C\c2ccsc2)NC(=S)N1c1ccccc1` are the same in fluorescence (KMESF): 11 for the first, 11 for the second.

Compared with `OCCC#Cc1ccc(CN2CCN(Cc3ccsc3)C(CCO)C2)cc1` (stereo unspecified), `CCc1ccc(CN2C(=O)c3ccccc3C2C(=O)NCC2CCCO2)cc1` (stereo unspecified) is higher in fluorescence (KMESF): 10 for the first, 14 for the second.

Going from `CCCCCc1nnc(NC(=O)c2ccc(=O)n(C)n2)s1` to `CCOC(=O)CSc1nc2c(sc(=S)n2CCc2ccccc2)c(=O)n1Cc1ccco1`, the fluorescence (KMESF) falls from 16 to 11.

Going from `CC1(C)CC(=O)C(N=Nc2ccc(S(=O)(=O)N3CCCCCC3)cc2)=C(O)C1` to `CC(C)C1C2=C(CC(C)(C)CC2=O)ON1c1ccccc1` (stereo unspecified), the fluorescence (KMESF) rises from 11 to 52.

First: Cc1ccc(C)c(-n2ccnc2SCC(N)=O)c1
Second: NC(=O)Cc1ccc2sc(-c3ccccc3)nc2c1
The fluorescence (KMESF) of the first is higher: 20 for the first, 4 for the second.

First: CC(C)c1nc(CNC(=O)CC2C(=O)NCCN2Cc2ccoc2)cs1 (stereo unspecified)
Second: O=C(NCc1cccs1)C(=O)NCC1OCCCN1S(=O)(=O)c1ccc(F)cc1 (stereo unspecified)
The fluorescence (KMESF) of the first is higher: 15 for the first, 10 for the second.

Compared with `COc1cc(OC)c(C(=O)N2CCCC2)cc1OC`, `COc1ccccc1-c1noc(CSc2nc(C)cc(=O)[nH]2)n1` is higher in fluorescence (KMESF): 10 for the first, 20 for the second.

First: Cc1nn(-c2ccc([N+](=O)[O-])cc2)c(N)c1-c1ccccc1
Second: Cc1nc2ccccc2nc(=O)c1NNc1ccc([N+](=O)[O-])cc1
The fluorescence (KMESF) of the first is lower: 8 for the first, 20 for the second.

First: S=C(Nc1cccc(Br)c1)N1CCn2cccc2C1c1cccnc1 (stereo unspecified)
Second: COc1ccc(NC(=O)Cn2c(=O)n(Cc3ccco3)c(=O)c3ccccc32)cc1
The fluorescence (KMESF) of the first is lower: 15 for the first, 17 for the second.

Compared with `Cc1cc(=O)[nH]c(SCc2cccc(F)c2)n1`, `CCCc1c(C)nc2c(Br)cccc2c1Cl` is lower in fluorescence (KMESF): 31 for the first, 17 for the second.

`CN(C)c1ccnc2sc(C(=O)c3ccccc3)c(N)c12` and `Nc1nc(SCC(=O)NN(c2ccccc2)c2ccccc2)n[nH]1` are the same in fluorescence (KMESF): 7 for the first, 7 for the second.

Compared with `O=C(CC1Nc2ccccc2NC1=O)Nc1ccccc1NC(=O)CC1Nc2ccccc2NC1=O` (stereo unspecified), `CC/C(Cc1ccccc1)=N/NC(=O)CCn1nnc2ccccc21` is lower in fluorescence (KMESF): 13 for the first, 12 for the second.

Going from `CCCCC(O)(CCCC)C(=O)NN(C(=O)CCl)c1ccccc1` to `COC(=O)Cc1c(O)ccn(Cc2cccc(C(F)(F)F)c2)c1=O`, the fluorescence (KMESF) rises from 9 to 11.

`O=C1N/C(=C/c2cccs2)C(=O)N1Cc1ccc(F)cc1` showed a fluorescence (KMESF) of 18.

For `OC(COc1cccc2ccccc12)CN1CCN(c2ccccn2)CC1` (stereo unspecified), the fluorescence (KMESF) was 265 (active).
In the case of `Cc1ccc(-n2cc3ccc([N+](=O)[O-])cc3n2)cc1`, the fluorescence (KMESF) was 104 (active).
For `CCOc1ccc(S(=O)(=O)N(CC(=O)O)c2ccccc2)cc1`, the fluorescence (KMESF) was 264 (active).
In the case of `Cc1ccc(C)c(-n2nnnc2SCC(=O)c2c(N)n(C)c(=O)n(C)c2=O)c1`, the fluorescence (KMESF) was 179 (active).
With `Cc1cc(=O)[nH]c(SCc2cc(Cl)ccc2OC(F)F)n1` the fluorescence (KMESF) was 270 (active).
With `CC1(C)CC(=O)NC=C(c2ccccc2)C1` the fluorescence (KMESF) was 272 (active).
For `CCCC(CCC(=O)OC)(C(=O)OCC)c1csc(N)n1` (stereo unspecified), the fluorescence (KMESF) was 262 (active).
With `CN(c1ccccc1)c1ccc(/C=c2\s/c(=C(/C#N)C(=O)C(C)(C)C)n(Cc3ccco3)c2=O)cc1` the fluorescence (KMESF) was 145 (active).

From PubChem BioAssay AID1776 (NMMLSC, 2009)
